Results published in PubChem BioAssay AID624330 (Southern Research Specialized Biocontainment Screening …, 2012).
Out of some 340,000 compounds screened, about 2,100 (0.62%) were called active.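 How the source made its calls: active means first-screen hits whose inhibition reached a set limit at any dose in the follow-up dose series; inconclusive means inhibition above the set first-screen limit but never retested; inactive means the rest.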 The list is a sample of the results. Entries with a potency or affinity are not part of this list.

The compounds below were run against Rac GTPase-activating protein 1 (Homo sapiens) (UniProt Q9H0H5) (assay: blockers of MgcRacGAP-driven Rac1 GTP hydrolysis – biochemical, ADP Hunter fluorescence, primary and confirmatory, confirmation (AID 624330;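 further: fluorescence reports GDP produced by GAP-driven GTP hydrolysis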)). Details: MgcRacGAP-stimulated Rac1 GTP hydrolysis, at 30 µM, stronger effect = higher value, GST-tagged Rac1 F28L mutant substrate.
Sequence of Rac GTPase-activating protein 1 (Homo sapiens) (Q9H0H5 whole entry, looked up): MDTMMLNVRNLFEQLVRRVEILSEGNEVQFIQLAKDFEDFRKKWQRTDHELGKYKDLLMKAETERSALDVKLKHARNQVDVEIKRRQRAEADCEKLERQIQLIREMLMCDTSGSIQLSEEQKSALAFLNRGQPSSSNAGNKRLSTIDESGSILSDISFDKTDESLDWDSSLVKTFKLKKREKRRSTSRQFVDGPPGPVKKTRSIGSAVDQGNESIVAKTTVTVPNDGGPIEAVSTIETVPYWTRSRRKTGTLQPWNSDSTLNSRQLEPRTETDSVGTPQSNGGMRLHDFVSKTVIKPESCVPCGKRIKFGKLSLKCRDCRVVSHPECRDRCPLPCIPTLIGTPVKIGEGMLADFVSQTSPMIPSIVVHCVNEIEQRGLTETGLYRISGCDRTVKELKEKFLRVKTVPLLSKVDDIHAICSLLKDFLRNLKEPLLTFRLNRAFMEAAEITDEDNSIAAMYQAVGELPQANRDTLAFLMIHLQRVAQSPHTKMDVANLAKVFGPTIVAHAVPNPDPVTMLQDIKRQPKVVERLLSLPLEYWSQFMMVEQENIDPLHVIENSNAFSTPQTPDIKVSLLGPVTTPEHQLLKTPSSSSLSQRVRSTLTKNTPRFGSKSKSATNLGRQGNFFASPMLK

inhibition, inactive:
CCOCCCN(C(=O)CCC(=O)Nc1cc(C)on1)C(C(=O)NC(C)(C)C)c1ccccc1Cl (configuration not stated) 5.98%
COc1ccc(-c2c(NC(=O)CC(C)C)n(C)c3ccccc3c2=O)cc1OC 4.25%
Cn1c(COc2ccc([N+](=O)[O-])cc2)nnc1SCC(=O)NCC1CCCO1 (configuration not stated) 5.87%
CCN(CC)CCCNc1nc(-c2ccccc2)nc2ccccc12 17.7%
CCN(CC)CCCNc1nc2ccccc2[nH]1 7.22%
CCCCCCCCCCCCCCC(O)C[N+](C)(CCO)CCO (configuration not stated) 20.8%
CCCCCC(O)CCCC(=O)O (configuration not stated) 7.64%
CCOc1ccc(-n2nc3c(SCCN4CCCC4)nnc(C)c3c2C)cc1 10.3%
Oc1ccccc1Cc1c(O)ccc2ccccc12 23.7%
c1ccc2c(c1)ccc1ccccc12 -3.62%
COc1ccc(N/C=C2/Sc3ccccc3NC2=O)cc1 17.3%
c1ccc2c(c1)Nc1nccnc1S2 28.4%
c1ccc2c(c1)Nc1cc3ccccc3cc1S2 14.6%
FC(F)(F)c1cnc2c(c1)Nc1ccccc1S2 10.2%
COc1ccc2c(c1)S(=O)(=O)c1ccccc1N2 11.9%
Clc1cc2c(nn1)Nc1ccccc1S2 6.5%
Cn1c(N)c(C(=O)CSc2nnc(C3CC3)n2Cc2ccccc2)c(=O)[nH]c1=O 2.66%
N#Cc1ccc(OCC(=O)N2CCN(S(=O)(=O)c3cccc(Cl)c3)CC2)cc1 -0.69%
COc1ccc(NC(=O)CN(C)C(=O)/C=C/c2cn(-c3ccccc3)nc2-c2ccc(C)cc2)cc1 9.39%
CCOC(=O)Cc1csc(NC(=O)c2csc(C)c2)n1 9.83%
Cc1cc(OCCN2CCCC2)ccc1[N+](=O)[O-] 19.6%
Cc1cc(OCCN2CCC(Cc3ccccc3)CC2)ccc1[N+](=O)[O-] 22%
O=C(c1ccccc1)c1ccc(OCCOCCN2CCN(Cc3ccccc3)CC2)cc1 25.1%
CCOc1ccccc1OCCOCCN1CCN(Cc2ccccc2)CC1 26.4%
COc1cccc(NS(=O)(=O)c2c(C)nc3sccn3c2=O)c1 4.23%
CCc1cc(C(=O)NCC(c2ccco2)N2CCCCC2)sc1C (configuration not stated) 5.34%
Cc1cccc(C(=O)OCC(=O)N2CCCCCC2)c1C 2.72%
CCN(C[C@H]1N[C@@](Cc2ccccc2)(C(=O)OC)[C@H]2C(=O)N(Cc3ccccc3)C(=O)[C@@H]12)C(=O)Nc1ccc(C)cc1 4.71%
CCOC(=O)c1ccc(NC(=S)N2CCC(C(N)=O)(N3CCCCC3)CC2)cc1 -1.44%
CCN(CC)CCSc1nc(O)c(Cc2ccccc2)c(=O)n1-c1ccccc1 2.56%
O=C(CNCCN1CCOCC1)Nc1ccccc1Sc1ccccc1 24.9%
CCN1CCN(CC(=O)Nc2ccc(Cl)c(S(=O)(=O)N(C)C)c2)CC1 28.1%
CN(C)S(=O)(=O)c1cc(NC(=O)CN2CCOCC2)ccc1Cl 2.76%
Cc1ccc(NC(=O)CCl)cc1S(=O)(=O)N1CCCCCC1 4.4%
Cc1ccccc1C(=O)NCC(=O)Nc1ccc(C)c(S(=O)(=O)N2CCCCCC2)c1 -0.01%
Cc1ccc(C(=O)NCCCN2CCOCC2)cc1S(=O)(=O)N1CCCCC1 1.84%
Cc1ccccc1NC(=O)C(=O)NCCCN1CCOCC1 4.72%
Cc1ccc(NC(=O)CN2CCOCC2)cc1S(=O)(=O)N1CCCCC1 7.06%
CC(Oc1cccc(Cl)c1)C(=O)N1CCN(c2ncccn2)CC1 (configuration not stated) 3.63%
O=C(Nc1ccccc1C(=O)O)c1cc(S(=O)(=O)N2CCOCC2)cs1 3.51%
Cc1ccc(/C=N/N2CCN(C3c4ccccc4-c4ccccc43)CC2)o1 8.36%
COc1ccc(N2CCN(C(=O)c3cc4c(s3)CCCCC4)CC2)cc1 14.7%
COCCn1c(SCC(=O)N2CCCCCC2)nnc1-c1ccco1 3.7%
CCC(CNC(=O)c1c(C)nn(-c2ccccc2)c1Cl)c1ccccc1 (configuration not stated) -0.7%
Cc1ccc(S(=O)(=O)N2CCCCC2)cc1C(=O)N(C)CCOc1ccccc1 8.29%
O=C(Cn1cnc2c(nnn2-c2ccc(F)cc2)c1=O)NCC1CCCO1 (configuration not stated) 8.9%
Cc1cc(C)n(CCc2nc3c4ccccc4n(CC#N)c(=O)n3n2)n1 3.22%
COc1cc(-c2csc(CCn3nc(C)cc3C)n2)cc(OC)c1OC 4.55%
COC(=O)C1CCN(S(=O)(=O)Cc2ccccc2Cl)CC1 7.49%
COc1cc(OC)c(OC)cc1C#N 2.13%
COc1cc2c(cc1OC)C1(CCCC1)CNC2C (configuration not stated) 1.49%
O=C(Nc1ccc(F)cc1)C(NC1CCCCC1)c1ccccc1 (configuration not stated) 9.33%
COc1ccc(C2=NS(=O)(=O)N(C)C(C(=O)N3CCCCC3C)=C2)cc1 (configuration not stated) 2.61%
COc1ccc(C(C)C)cc1S(=O)(=O)Nc1ccccn1 -2.56%
COc1ccc(C(=O)N(c2ccc(OC)cc2)S(=O)(=O)c2cccs2)cc1 3.2%
COc1ccc(N(C(=O)c2ccncc2)S(=O)(=O)c2cccs2)cc1 5.29%
O=C(Nc1ccc(-c2nc3ccccc3[nH]2)cc1)c1ccc2c(c1)OCO2 0.3%
COc1ccccc1C1C2=C(N=C3SCC(=O)N31)c1ccccc1CC2 (configuration not stated) 7%
CCOC(=O)c1cc(-c2ccccc2)nn1CCC#N 8.67%
COc1ccc(OCc2nn3c(Cn4cnc5ccccc54)nnc3s2)cc1 19.9%
Cc1ccnc(SCc2cn3c(C)cccc3n2)n1 0.6%
COc1cccc(/C=C/C(=O)OCC(=O)NCC2CCCCC2)c1OC -1.97%
COc1cc(/C=C/C(=O)OCC(=O)NCCC2=CCCCC2)cc(OC)c1OC -10.3%
COc1cc(/C=C/C(=O)OCC(=O)NC2CCCCCCC2)ccc1O 26.5%
COc1ccc(/C=C/C(=O)OCC(=O)NCCC2=CCCCC2)cc1OC 4.2%
COc1cc(/C=C/C(=O)OCC(=O)NC2CCS(=O)(=O)C2)ccc1OC(F)F (configuration not stated) 2.44%
COc1ccc(/C=C/C(=O)OCC(=O)NC2CCS(=O)(=O)C2)cc1 (configuration not stated) -1.92%
